# Data as given in PubChem BioAssay (NCI).
# About 79,000 compounds went through this panel and 15% of them were active in at least one assay; those are over-represented in the sample as a whole. A number with no mark means an inactive call. Active and inactive are the calls of the source. Rule as the data show it: active = growth inhibition above about 70%; inactive = the rest.
# Assays:
# [1] = NCI Yeast Anticancer Drug Screen. Data for the rad52 strain (AID 147);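 also: 0% = growth of vehicle-treated control cultures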; conditions: S. cerevisiae rad52 mutant growth inhibition, stronger effect = higher value
# In short: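 The repair-mutant yeast strain was incubated with compounds, then growth was read and inhibition derived relative to vehicle.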
# [2] = NCI Yeast Anticancer Drug Screen. Data for the wt1 strain (AID 149);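 also: 0% = growth of vehicle-treated wt1 cultures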; conditions: S. cerevisiae wt1 strain (SPY 50644) growth inhibition, stronger effect = higher value
# In short: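 Growth inhibition read against vehicle controls after compound exposure of the wt1 yeast strain.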
# [3] = NCI Yeast Anticancer Drug Screen. Data for the rad50EPP+ strain (AID 151);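 also: 0% = growth of vehicle-treated control cultures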; conditions: S. cerevisiae rad50 mutant strain, stronger effect = higher value
# In short: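 Vehicle-normalised growth inhibition; rad50EPP+ yeast strain, altered in DNA damage repair, compound-treated.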
# [4] = NCI Yeast Anticancer Drug Screen. Data for the mgt1 strain (AID 153); conditions: S. cerevisiae mgt1 mutant growth inhibition, stronger effect = higher value
# In short: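 Vehicle-normalized growth inhibition is determined in mgt1 yeast, a strain selected for a defined alteration in DNA repair or cell cycle control.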
# [5] = NCI Yeast Anticancer Drug Screen. Data for the rad50 strain (AID 155);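 also: 0% = growth of vehicle-only cultures of the same strain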; conditions: S. cerevisiae rad50 strain growth inhibition, stronger effect = higher value
# In short: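 Readout: growth inhibition relative to vehicle-treated cultures. Compound exposure was carried out in a genetically defined yeast strain deficient in DNA damage repair.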
# [6] = NCI Yeast Anticancer Drug Screen. Data for the mec2-1 strain (AID 157); conditions: S. cerevisiae mec2-1 strain, stronger effect = higher value
# In short: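 Mutant yeast (mec2-1) grown with compound; growth inhibition relative to vehicle control reported.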
# [7] = NCI Yeast Anticancer Drug Screen. Data for the rad14 strain (AID 159);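 also: 0% = growth of vehicle-treated control cultures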; conditions: S. cerevisiae rad14 strain growth inhibition, stronger effect = higher value
# In short: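 Growth inhibition vs vehicle controls; genetically altered yeast strain (DNA damage repair defect) treated with test compounds.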
# [8] = NCI Yeast Anticancer Drug Screen. Data for the sgs1 mgt1 strain (AID 161);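 also: 0% = growth of cultures given vehicle only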; conditions: S. cerevisiae sgs1 mgt1 strain, stronger effect = higher value
# In short: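 Yeast cells carrying a defined DNA-repair defect were exposed to test compounds. Growth inhibition was measured relative to vehicle-treated controls.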
# [9] = NCI Yeast Anticancer Drug Screen. Data for the CLN2oe strain (AID 163);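 also: 0% = growth of vehicle-only control cultures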; conditions: S. cerevisiae CLN2oe strain, stronger effect = higher value
# In short: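 Compounds are applied to yeast harbouring a defined cell-cycle control change; reduced growth compared with vehicle-treated controls gives the value.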
# [10] = NCI Yeast Anticancer Drug Screen. Data for the cln2 rad14 strain (AID 165);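 also: 0% = growth equal to vehicle treated cultures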; conditions: S. cerevisiae cln2 rad14 strain, stronger effect = higher value
# In short: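 Readout is yeast growth inhibition versus vehicle-treated controls, using a strain with cln2 and rad14 alterations exposed to compound.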
# [11] = NCI Yeast Anticancer Drug Screen. Data for the bub3 strain (AID 167); conditions: S. cerevisiae bub3 mutant strain, stronger effect = higher value
# In short: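 Readout: yeast growth inhibition, expressed relative to vehicle-only wells. The test organism is a mutant strain from a panel with lesions in DNA repair or checkpoint genes.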
# [12] = NCI Yeast Anticancer Drug Screen. Data for the wt2 strain (AID 169);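 also: 0% = growth of vehicle-treated yeast cultures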; conditions: S. cerevisiae wt2 strain growth inhibition, stronger effect = higher value
# In short: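 Against vehicle-treated controls, the growth of yeast exposed to each compound was compared, and the inhibition was recorded.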
# [13] = NCI Yeast Anticancer Drug Screen. Data for the mlh1 strain (AID 171);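 also: 0% = growth of vehicle-treated control cultures of the same strain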; conditions: S. cerevisiae mlh1 strain growth inhibition, stronger effect = higher value
# In short: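 Measured: yeast growth. Reference: vehicle-treated controls. Organism: strain with a defined alteration affecting DNA damage repair or cell cycle control, treated with compound.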
# [14] = NCI Yeast Anticancer Drug Screen. Data for the sgs1 strain (AID 173);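 also: 0% = growth of vehicle-only control cultures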; conditions: S. cerevisiae sgs1 mutant, stronger effect = higher value
# In short: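 Each compound was added to cultures of the altered yeast strain. Growth was recorded, and inhibition was derived by comparison with vehicle controls.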
# [15] = NCI Yeast Anticancer Drug Screen. Data for the mlh1 rad18 strain (AID 175); conditions: S. cerevisiae mlh1 rad18 strain growth inhibition, stronger effect = higher value
# In short: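 Genetically defined yeast (DNA repair-deficient) exposed to compounds; growth inhibition determined relative to vehicle.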
# [16] = NCI Yeast Anticancer Drug Screen. Data for the rad18 strain (AID 177); conditions: S. cerevisiae rad18 mutant growth inhibition, stronger effect = higher value
# In short: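 Vehicle-treated cultures served as the baseline for scoring compound-induced growth inhibition in DNA-repair-mutant yeast.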
# [17] = at 5.0 µM (retest, dose inferred, filed as 0.5)
# [18] = at 50.0 µM (retest, dose inferred, filed as 5.0)
smiles,measurement,setting,value
CSc1nnc(SC)nn1,growth inhibition,[1]; at 1.2 µM,1%
same,growth inhibition,[1]; at 3.7 µM,7%
same,growth inhibition,[1]; at 11.0 µM,0%
same,growth inhibition,[1]; at 33.0 µM,52%
same,growth inhibition,[1]; at 100.0 µM,98% (active)
same,growth inhibition,[2]; at 1.2 µM,-4%
same,growth inhibition,[2]; at 3.7 µM,-5%
same,growth inhibition,[2]; at 11.0 µM,-14%
same,growth inhibition,[2]; at 33.0 µM,22%
same,growth inhibition,[2]; at 100.0 µM,99% (active)
same,growth inhibition,[3]; at 1.2 µM,6%
same,growth inhibition,[3]; at 3.7 µM,4%
same,growth inhibition,[3]; at 11.0 µM,-2%
same,growth inhibition,[3]; at 33.0 µM,26%
same,growth inhibition,[3]; at 100.0 µM,98% (active)
same,growth inhibition,[4]; at 1.2 µM,8%
same,growth inhibition,[4]; at 3.7 µM,4%
same,growth inhibition,[4]; at 11.0 µM,13%
same,growth inhibition,[4]; at 33.0 µM,72% (active)
same,growth inhibition,[4]; at 100.0 µM,98% (active)
same,growth inhibition,[5]; at 1.2 µM,-13%
same,growth inhibition,[5]; at 3.7 µM,-3%
same,growth inhibition,[5]; [17],51%
same,growth inhibition,[5]; at 11.0 µM,-2%
same,growth inhibition,[5]; at 33.0 µM,45%
same,growth inhibition,[5]; [18],98% (active)
same,growth inhibition,[5]; at 50.0 µM,82.2% (active)
same,growth inhibition,[5]; at 100.0 µM,96% (active)
same,growth inhibition,[6]; at 1.2 µM,9%
same,growth inhibition,[6]; at 3.7 µM,1%
same,growth inhibition,[6]; [17],57%
same,growth inhibition,[6]; at 11.0 µM,16%
same,growth inhibition,[6]; at 33.0 µM,77% (active)
same,growth inhibition,[6]; [18],97% (active)
same,growth inhibition,[6]; at 50.0 µM,77.8% (active)
same,growth inhibition,[6]; at 100.0 µM,99% (active)
same,growth inhibition,[7]; at 1.2 µM,-10%
same,growth inhibition,[7]; at 3.7 µM,0%
same,growth inhibition,[7]; at 11.0 µM,34%
same,growth inhibition,[7]; at 33.0 µM,77% (active)
same,growth inhibition,[7]; at 100.0 µM,98% (active)
same,growth inhibition,[8]; [17],-10%
same,growth inhibition,[8]; [18],99% (active)
same,growth inhibition,[8]; at 50.0 µM,82.8% (active)
same,growth inhibition,[9]; at 1.2 µM,12%
same,growth inhibition,[9]; at 3.7 µM,-6%
same,growth inhibition,[9]; at 11.0 µM,15%
same,growth inhibition,[9]; at 33.0 µM,31%
same,growth inhibition,[9]; at 100.0 µM,98% (active)
same,growth inhibition,[10]; [17],57%
same,growth inhibition,[10]; [18],95% (active)
same,growth inhibition,[10]; at 50.0 µM,87.7% (active)
same,growth inhibition,[11]; at 1.2 µM,11%
same,growth inhibition,[11]; at 3.7 µM,27%
same,growth inhibition,[11]; [17],34%
same,growth inhibition,[11]; at 11.0 µM,65%
same,growth inhibition,[11]; at 33.0 µM,90% (active)
same,growth inhibition,[11]; [18],98% (active)
same,growth inhibition,[11]; at 50.0 µM,93.1% (active)
same,growth inhibition,[11]; at 100.0 µM,99% (active)
same,growth inhibition,[12]; at 1.2 µM,9%
same,growth inhibition,[12]; at 3.7 µM,5%
same,growth inhibition,[12]; at 11.0 µM,3%
same,growth inhibition,[12]; at 33.0 µM,38%
same,growth inhibition,[12]; at 100.0 µM,99% (active)
same,growth inhibition,[13]; at 1.2 µM,-2%
same,growth inhibition,[13]; at 3.7 µM,6%
same,growth inhibition,[13]; at 11.0 µM,15%
same,growth inhibition,[13]; at 33.0 µM,55%
same,growth inhibition,[13]; at 100.0 µM,99% (active)
same,growth inhibition,[14]; at 1.2 µM,-2%
same,growth inhibition,[14]; at 3.7 µM,3%
same,growth inhibition,[14]; at 11.0 µM,0%
same,growth inhibition,[14]; at 33.0 µM,44%
same,growth inhibition,[14]; at 100.0 µM,98% (active)
same,growth inhibition,[15]; [17],58%
same,growth inhibition,[15]; [18],99% (active)
same,growth inhibition,[15]; at 50.0 µM,70.8% (active)
same,growth inhibition,[16]; at 1.2 µM,-4%
same,growth inhibition,[16]; at 3.7 µM,11%
same,growth inhibition,[16]; at 11.0 µM,12%
same,growth inhibition,[16]; at 33.0 µM,67%
same,growth inhibition,[16]; at 100.0 µM,98% (active)
C=C(C(=C)n1nnc(C(=O)OC)c1C(=O)OC)n1nnc(C(=O)OC)c1C(=O)OC,growth inhibition,[1]; at 1.2 µM,0%
same,growth inhibition,[1]; at 3.7 µM,2%
same,growth inhibition,[1]; at 11.0 µM,3%
same,growth inhibition,[1]; at 33.0 µM,0%
same,growth inhibition,[1]; at 100.0 µM,0%
same,growth inhibition,[2]; at 1.2 µM,-1%
same,growth inhibition,[2]; at 3.7 µM,0%
same,growth inhibition,[2]; at 11.0 µM,1%
same,growth inhibition,[2]; at 33.0 µM,0%
same,growth inhibition,[2]; at 100.0 µM,1%
same,growth inhibition,[3]; at 1.2 µM,0%
same,growth inhibition,[3]; at 3.7 µM,-1%
same,growth inhibition,[3]; at 11.0 µM,-1%
same,growth inhibition,[3]; at 33.0 µM,-2%
same,growth inhibition,[3]; at 100.0 µM,0%
same,growth inhibition,[4]; at 1.2 µM,0%
same,growth inhibition,[4]; at 3.7 µM,5%
same,growth inhibition,[4]; at 11.0 µM,0%
same,growth inhibition,[4]; at 33.0 µM,-1%
same,growth inhibition,[4]; at 100.0 µM,-3%
same,growth inhibition,[5]; at 1.2 µM,0%
same,growth inhibition,[5]; at 3.7 µM,1%
same,growth inhibition,[5]; [17],3%
same,growth inhibition,[5]; at 11.0 µM,0%
same,growth inhibition,[5]; at 33.0 µM,0%
same,growth inhibition,[5]; [18],2%
same,growth inhibition,[5]; at 50.0 µM,27.1%
same,growth inhibition,[5]; at 100.0 µM,-2%
same,growth inhibition,[6]; at 1.2 µM,-5%
same,growth inhibition,[6]; at 3.7 µM,-5%
same,growth inhibition,[6]; [17],-1%
same,growth inhibition,[6]; at 11.0 µM,-3%
same,growth inhibition,[6]; at 33.0 µM,-2%
same,growth inhibition,[6]; [18],-1%
same,growth inhibition,[6]; at 50.0 µM,51.9%
same,growth inhibition,[6]; at 100.0 µM,-5%
same,growth inhibition,[7]; at 1.2 µM,1%
same,growth inhibition,[7]; at 3.7 µM,3%
same,growth inhibition,[7]; at 11.0 µM,3%
same,growth inhibition,[7]; at 33.0 µM,3%
same,growth inhibition,[7]; at 100.0 µM,1%
same,growth inhibition,[8]; [17],10%
same,growth inhibition,[8]; [18],-3%
same,growth inhibition,[8]; at 50.0 µM,51%
same,growth inhibition,[9]; at 1.2 µM,-2%
same,growth inhibition,[9]; at 3.7 µM,-1%
same,growth inhibition,[9]; at 11.0 µM,-4%
same,growth inhibition,[9]; at 33.0 µM,0%
same,growth inhibition,[9]; at 100.0 µM,-4%
same,growth inhibition,[10]; [17],-3%
same,growth inhibition,[10]; [18],-2%
same,growth inhibition,[10]; at 50.0 µM,53.2%
same,growth inhibition,[11]; at 1.2 µM,-1%
same,growth inhibition,[11]; at 3.7 µM,-3%
same,growth inhibition,[11]; [17],2%
same,growth inhibition,[11]; at 11.0 µM,-3%
same,growth inhibition,[11]; at 33.0 µM,-5%
same,growth inhibition,[11]; [18],2%
same,growth inhibition,[11]; at 50.0 µM,66.4%
same,growth inhibition,[11]; at 100.0 µM,-4%
same,growth inhibition,[12]; at 1.2 µM,-1%
same,growth inhibition,[12]; at 3.7 µM,-1%
same,growth inhibition,[12]; at 11.0 µM,1%
same,growth inhibition,[12]; at 33.0 µM,-1%
same,growth inhibition,[12]; at 100.0 µM,0%
same,growth inhibition,[13]; at 1.2 µM,-1%
same,growth inhibition,[13]; at 3.7 µM,-2%
same,growth inhibition,[13]; at 11.0 µM,0%
same,growth inhibition,[13]; at 33.0 µM,0%
same,growth inhibition,[13]; at 100.0 µM,0%
same,growth inhibition,[14]; at 1.2 µM,0%
same,growth inhibition,[14]; at 3.7 µM,-1%
same,growth inhibition,[14]; at 11.0 µM,-2%
same,growth inhibition,[14]; at 33.0 µM,0%
same,growth inhibition,[14]; at 100.0 µM,0%
same,growth inhibition,[15]; [17],-2%
same,growth inhibition,[15]; [18],48%
same,growth inhibition,[15]; at 50.0 µM,59.5%
same,growth inhibition,[16]; at 1.2 µM,0%
same,growth inhibition,[16]; at 3.7 µM,0%
same,growth inhibition,[16]; at 11.0 µM,1%
same,growth inhibition,[16]; at 33.0 µM,0%
same,growth inhibition,[16]; at 100.0 µM,-1%
